# TSHR antag: antagonists of human thyroid stimulating hormone receptor | 330,000 compounds, 0.2% hits | activity change, negative = inhibition, % at 11.5 µM | AID 504810 | TSHR-expressing cells, TSH-stimulated cAMP HTRF, 2 h; active compounds read low;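 active = activity change below a set negative limit, meaning inhibition stronger than a set level, cut at about -70% in these data; inconclusive = activity change between two set negative limits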
# Target sequence (P16473 whole entry, looked up): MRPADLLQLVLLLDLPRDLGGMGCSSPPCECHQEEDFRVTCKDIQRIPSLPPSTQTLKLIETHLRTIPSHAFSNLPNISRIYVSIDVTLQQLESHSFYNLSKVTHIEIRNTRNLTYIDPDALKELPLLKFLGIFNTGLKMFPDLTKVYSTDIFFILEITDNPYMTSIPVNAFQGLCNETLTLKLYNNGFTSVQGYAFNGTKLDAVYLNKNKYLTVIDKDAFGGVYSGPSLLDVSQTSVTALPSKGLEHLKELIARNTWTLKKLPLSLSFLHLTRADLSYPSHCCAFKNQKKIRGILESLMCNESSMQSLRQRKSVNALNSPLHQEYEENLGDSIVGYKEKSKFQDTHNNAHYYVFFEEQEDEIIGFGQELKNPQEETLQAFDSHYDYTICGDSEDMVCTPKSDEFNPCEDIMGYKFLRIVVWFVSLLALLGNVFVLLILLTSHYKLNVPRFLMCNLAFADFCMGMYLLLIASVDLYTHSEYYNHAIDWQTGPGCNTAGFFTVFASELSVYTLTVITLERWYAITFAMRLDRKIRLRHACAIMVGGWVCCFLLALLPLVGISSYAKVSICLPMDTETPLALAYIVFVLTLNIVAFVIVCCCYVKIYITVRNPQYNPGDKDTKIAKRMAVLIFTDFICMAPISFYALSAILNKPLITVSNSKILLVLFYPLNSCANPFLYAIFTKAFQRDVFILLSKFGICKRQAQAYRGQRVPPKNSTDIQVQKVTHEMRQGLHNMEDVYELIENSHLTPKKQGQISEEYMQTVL
#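 TSHR-expressing cells, 200/well, pre-treated with compound, then stimulated with EC80 TSH (4nM final) for 2 hours at 37 deg C. cAMP measured by competitive HTRF: anti-cAMP cryptate antibody in lysis buffer plus cAMP-d2, read after 30 minutes at room temperature.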
# GLP1R ag: activates the human GLP-1 receptor | P43220 | HEK293 GLP-1R CRE-luciferase, luminescence, 4-6 h; cells express a hypersensitive GLP-1R form | Potency, µM (doses to about 45.6 µM), usual class: activators | 380,000 compounds, 0.007% hits | AID 624172
# PTHR1 agonist: activates the human parathyroid hormone receptor PTHR1 | Q03431 | HEK293 GP2 PTHR1 cells, GloSensor cAMP luminescence, 1 h | Potency, µM (series often up to 115 µM), usual class: activators | 410,000 compounds, 0.075% hits; note: nearly all actives have a fitted effect of over 55% in size
#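 HEK-293-derived GP2 cells expressing PTHR1 and a GloSensor cAMP reporter, 3,000/well, plated overnight, given luciferin plus IBMX (each 0.5 mM as added) for 1 h at 37 °C, then compound for 1 h at 37 °C. Luminescence was read after 15 min at room temperature.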
# GLP1R inv ag: inverse agonists of human GLP-1 receptor; HEK293 GLP-1R CRE-luciferase, luminescence, 24 h; GLP-1R form is constitutively active; Potency, µM (top dose mostly 38.3 µM), hits mostly inhibitors; 410,000 compounds, 1.6% hits; note: nearly all actives have a fitted effect of over 55% in size
#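 Assay principle: reduced luminescence from a cAMP-responsive reporter in HEK293 cells co-expressing a constitutively active GLP-1R. Conditions: 24 hr compound incubation, 37 deg C, 5% CO2.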
# HEK293 tox: cytotoxicity in counter-screen for GLP-1R inverse agonists. HEK293 cAMP-luciferase reporter cells, luminescence, 24 h. Potency, µM (series often up to 38.3 µM), actives largely listed as inhibitors. 410,000 compounds, 0.13% hits. AID 624418;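 note: loss of luciferase light is scored as toxicity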
#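 Quantitative HTS format, 1536 wells, 200 cells/uL seeded. Compounds: 23 nL, 24 h, 37 °C. Detection: luciferase reagent, luminescence at 12 min RT; decreased signal taken as cytotoxic.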
# Numbers stand for hits; i = inactive; ? = inconclusive; nt = no result shown; ! = not active in a repeat. Compounds with a hit are over-represented: about 1.8% of the library has one in this group of screens. Unless noted, calls come from the whole dose curve; as a rule, active = well fitted curve in the direction sought with a large enough effect; inconclusive = small, poorly fitted or top-dose-only effect, or another doubt; inactive = no such curve, though single readings can be large; an effect the other way counts as inactive or inconclusive.
SMILES,TSHR antag,GLP1R ag,PTHR1 agonist,GLP1R inv ag,HEK293 tox
CC(C)(C)c1ccc(C(=O)NC(=S)Nc2nc3c(s2)CCCC3)cc1,i,i,i,?,i
Cc1ncsc1CCSc1n[nH]c(=O)n1-c1ccccc1,i,i,i,i,i
Cc1cccc(CC(=O)NCC(=O)NCc2cc(=O)n(C)c(=O)n2C)c1,-90,i,i,i,i
N#C/C(=C\c1ccc(N2CCOCC2)o1)c1ccccc1,-82,i,i,i,i
Cc1cccc(CNC(=O)C(=O)Nc2ccccc2C)c1,nt,i,i,i,i
CCOc1ccccc1NC(=O)CN1C(=O)COc2ccc(S(=O)(=O)N3CCCCC3)cc21,nt,nt,i,?,i
COC(=O)CNC(c1ccccc1)c1cc(Cl)ccc1NC(=O)c1cccc(Cl)c1 (centres undefined),i,i,i,10µM,i
COc1cccc(CNC(=O)CCC2CCCN(Cc3cc4ccccc4o3)C2)c1 (centres undefined),i,i,i,11µM,i
CC(C)C[C@H](NC(=O)OC(C)(C)C)c1nnc(SCc2ccccc2)o1,i,i,i,8.9µM,i
Cc1ccc(S(=O)(=O)N(CC(=O)Nc2cccc([N+](=O)[O-])c2)C2CCCCC2)cc1,i,i,i,11µM,i
CCN(CC)CCN1C(=O)c2ccccc2NC1c1ccc(F)cc1 (centres undefined),i,i,i,i,i
CC(C)c1ccc(C2c3c(-c4ccccc4O)n[nH]c3C(=O)N2Cc2ccncc2)cc1 (centres undefined),nt,nt,i,?,?
COc1ccc(OC(=O)c2nc(SCc3ccc(C)cc3)ncc2Cl)cc1,nt,nt,i,i,i
O=C(Nc1cccc([N+](=O)[O-])c1)NC1CCCCCCC1,i,i,i,10µM,i
CC(C)(C)SCCNC(=O)CN1C(=O)c2cccc3cccc1c23,i,i,i,i,i
COc1ccc(-c2ocnc2C(=O)NCc2nn(-c3ccccc3)nc2C)cc1,i,i,i,10µM,i
Cc1nc(C(=O)N2CCc3c([nH]c4ccccc34)C2c2ccccn2)cs1 (centres undefined),i,i,i,?,i
CCC(=O)Nc1ccc(CC)cc1-c1nc2ccccc2n(Cc2ccccc2)c1=O,nt,nt,i,i,i
O=C1CCCCC1Sc1nnc(-c2ccc3c(c2)OCO3)o1 (centres undefined),i,i,i,3.2µM,i
CC(C)(S)C(=O)NC(CS)C(=O)O (centres undefined),nt,i,nt,nt,nt
Cc1ccc(S(=O)(=O)N(C)Cc2nc(-c3ccccc3)oc2C)cc1,nt,nt,i,?,i
CCOc1cccc(CN2CCCC(N3CCN(c4cccc(Cl)c4)CC3)C2)c1O (centres undefined),i,i,i,10µM,i
CCCc1ccc(-c2cc(C(=O)N3CCN(c4ccccn4)CC3)c3ccccc3n2)cc1,i,i,i,3.16µM,i
CCOC(=O)c1c(Oc2ccc(C(=O)OC)cc2)nnc(-c2ccccc2)c1-c1ccccc1,nt,nt,i,?,i
CC(C)C(NC(=O)C(CC(=O)O)NC(=O)C(CCCCN)NC(=O)C(N)CCCN=C(N)N)C(=O)NC(Cc1ccc(O)cc1)C(=O)O (centres undefined),nt,i,nt,nt,nt
SMILES,TSHR antag,GLP1R ag,PTHR1 agonist,GLP1R inv ag,HEK293 tox
O=C(CNc1ccc(F)cc1Cl)Nc1cccc(S(=O)(=O)N2CCCCC2)c1,i,i,i,?,i
COc1ccc(Cl)cc1N(C)C(=O)Cc1noc2ccc(C)cc12,nt,nt,i,i,i
CCN(C(=O)c1ccc(C(C)(C)C)cc1)c1nnc(Cn2nnc3ccccc32)s1,?,i,i,5µM,i
CN(C)c1ccc(C2CNC(c3ccc(Cl)c([N+](=O)[O-])c3)c3[nH]c4ccccc4c32)cc1 (centres undefined),i,i,i,4.47µM,i
Oc1ccccc1/C=N/NC(=S)NC1CC2CC1C1C=CCC21 (centres undefined),i,i,i,?,4.47µM
COc1ccc(NC(=O)C2Cc3cc(S(=O)(=O)N4CCCCC4)ccc3N2C(C)=O)cc1Cl (centres undefined),i,i,i,10µM,i
O=C(CCS(=O)(=O)c1ccccc1)N(CCCN1CCOCC1)c1nc2c(F)cccc2s1,i,i,i,?,10µM
COCc1c(C(=O)N2CCN(Cc3ccc(C#N)cc3)CC2)oc2ccccc12,i,i,i,i,i
COc1ccc(-n2c(CC3C(=O)N(C)c4ccc(C)cc43)nc3ccccc3c2=O)cc1 (centres undefined),nt,nt,i,i,i
Cc1ccccc1S(=O)(=O)N1[C@@H](c2ccccc2)C(C(=O)O)=CC[C@H]1c1ccc(Cl)cc1,i,i,i,7.1µM,i
CC1CC(C)CN(S(=O)(=O)c2ccc(C(C)(C)C)cc2)C1 (centres undefined),i,i,i,2µM,i
CCOC(=O)CC1(NC(=O)c2cc(COc3ccc(F)c(F)c3)on2)CCCCC1,i,i,i,10µM,i
Cn1nnnc1SCCNCc1ccccc1OCc1ccccc1Cl,i,i,i,?,?
CCCc1ccc(C(=O)NNC(=O)c2ccc(Cl)cc2)cc1,i,i,i,i,i
CCCN(CCC)CCCNC(=O)c1cc2c(=O)n(C)c3ccccc3c2s1,nt,nt,i,i,i
O=C1c2ccccc2C2(c3ccccc3)NCCCN12 (centres undefined),i,i,i,i,i
CCC1=Nc2cc(C(=O)NCc3cccnc3)ccc2Sc2ccc(C)cc21,i,i,?,1.8µM,?
CCn1cc(C(=O)N2CCN(c3ccc(F)cc3)CC2)c(=O)c2cc(S(=O)(=O)N3CCOCC3)ccc21,nt,i,?,i,i
CCOC(=O)C1CCCN(C(=O)Cc2c(C(=O)O)[nH]c3ccccc23)C1 (centres undefined),i,i,i,i,i
CCCCCCC(C)OC(=O)Nc1cccc2ccccc12 (centres undefined),i,i,i,8.91µM,i
C/C(=N\NC(=S)NCc1ccccc1)c1ccc2ccccc2c1,i,i,i,?,2.8µM
COc1ccc(C(=O)NC(NC(=S)Nc2ccc(S(N)(=O)=O)cc2)C(Cl)(Cl)Cl)cc1 (centres undefined),i,i,i,3.2µM,i
CC(C)c1ccc(/C=C2\SC(=S)N(CCC(=O)NCCCn3ccnc3)C2=O)cc1,i,i,?,2.5µM,?
CSCCC(NS(=O)(=O)c1ccc2c(c1)oc(=O)n2C)C(=O)NCCc1ccc(C)cc1 (centres undefined),nt,nt,i,i,i
C=CCNC(=S)NN=C1CCCCCCC1,i,i,i,3.55µM,?
Cc1ccc2[nH]c(CSc3nnc(NC(=O)COc4ccccc4Cl)s3)cc(=O)c2c1,nt,nt,i,i,i
